Results filed as inconclusive are left out. Active and inactive are the calls of the source. Calls follow the shape of the dose curve; as a rule, active = well fitted inhibition curve with a large enough effect; inconclusive = small, poorly fitted or top-dose-only effect; inactive = no such curve, though single readings can be large or run the other way.
assay: P-glycoprotein substrates identified in KB-3-1 adenocarcinoma cell line, qHTS therapeutic library screen (AID 1346986); settings: KB-3-1 parental cells viability, CellTiter-Glo, 72 h; series mostly up to 44.5 µM; activity change, negative = cytotoxicity: at the top concentration; also: nearly all actives have a fitted effect of over 60% in size
Outline: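 Using luminescence to quantify ATP, parental and P-gp-overexpressing KB cells were compared after 72 h compound titration. KB-8-5-11 was also run with the P-gp inhibitor tariquidar.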

Compound | outcome
O=C(NC[C@H](O)CN1CCc2ccccc2C1)c1cc(NC2COC2)ncn1 | inactive
CCC(NC(=O)CC(NC(=O)C(CO)NC(=O)C(CC)NC(=O)c1ccc[nH]1)c1ccccc1)C(=O)O (stereo unspecified) | inactive [at 17.4 µM]
CC1(C)CC[C@]2(C(=O)O)CC[C@]3(C)C(=CCC4[C@@]5(C)C[C@H](O)[C@H](O[C@@H]6OC[C@H](O)[C@H](O)[C@H]6O)[C@@](C)(CO)C5CC[C@]43C)[C@@H]2C1 (stereo partly specified) | inactive [at 17.4 µM]
O=c1c2ccccc2nc2n1CCC2O (stereo unspecified) | inactive [at 93.4 µM]
CC(C)(O)C1CC=C(C(=O)OCC2OC(Oc3c(O)cc(C(=O)O)cc3O)C(O)C(O)C2O)CC1 (stereo unspecified) | inactive [at 17.4 µM]
C=C1CC2(C(=O)O)CC1CCC2C1(C)CCCC2(C)C(=O)OC(O)C21 (stereo unspecified) | inactive

— PubChem BioAssay (NCATS)
